Records with an inconclusive call do not appear. Entries that show only a call come without a potency. The source made the active and inactive calls. Calls come from the whole dose curve; as a rule, active = well fitted inhibition curve with a large enough effect; inconclusive = small, poorly fitted or top-dose-only effect; inactive = flat fitted curve, though single readings scatter.
Assay: CHOP2 Reporter Counterscreen Assay for Inhibitors of Ubiquitin-specific Protease USP2a;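 note: activated enterokinase alone at 50 pM in a cell-free format rather than USP2a or CHOP2; nearly all actives have a fitted effect of over 55% in size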
In short: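 Cell-free counterscreen with pre-activated enterokinase alone (50 pM final) in 20mM Tris-HCl pH 8.0, 2mM CaCl2, 2mM beta-mercaptoethanol, 0.05% CHAPS; compound preincubation 30 min RT, reporter substrate 25nM final, fluorescence read after 10 min (Ex 485/Em 531).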
Potency is the fitted concentration of half-maximal effect.

Structure (SMILES)	Potency
CNS(=O)(=O)c1cccc(C(=O)OCC(=O)c2cc(C)n(-c3ccc4c(c3)OCO4)c2C)c1	inactive
CCc1cc(C(=O)N=Nc2c(O)[nH]c3ccc([N+](=O)[O-])cc23)c2ccccc2n1	8.91 µM (active)
N#Cc1cccc(C(=O)N(CCc2ccccc2)Cc2cccs2)c1	inactive
CN(c1ccccc1)S(=O)(=O)c1ccc(Cl)c(C(=O)NCCc2c[nH]c3ccccc23)c1	inactive
O=S(=O)(c1cc(Cl)ccc1Cl)N1CCNCC1	inactive
Fc1ccc(-c2nnn(Cc3nc4ccccc4s3)n2)cc1	inactive
CCC1SC2=NC(C)=C(C(=O)OCCOC)C(c3ccc(C(=O)OC)cc3)N2C1=O (centres undefined)	inactive
O=C(COc1ccccc1)Nc1nnc(-c2ccc(Cl)s2)o1	inactive
COC(=O)c1c(N2C(=O)CCC2=O)sc2c1CCCC2	inactive
CS(=O)(=O)c1ccc(C(=O)Nc2nc(-c3ccco3)c(-c3ccco3)s2)cc1	inactive
Cc1ccc(O)c(CC(C)C)n1	inactive
Cn1nc(CC(=O)NCc2ccc(F)cc2)c2ccccc2c1=O	inactive
Cc1ccc(/C=C2/SC(=S)N(c3ccc(S(=O)(=O)Nc4nccs4)cc3)C2=O)cc1	12.6 µM (active)
CCCC(=O)Nc1ccc(N2CCN(C(=O)c3cc4ccccc4o3)CC2)cc1	inactive
CCn1c(CN2CCOCC2)nnc1SCC(=O)Nc1ccc(C(C)=O)cc1	inactive
O=C(C[n+]1cccc(C(=O)N/N=C/c2ccc(Br)cc2)c1)c1ccccc1	inactive
Cc1cc(-c2csc(NC(=O)c3ccc(=O)[nH]c3)n2)c(C)n1Cc1ccccc1	inactive
Cc1[nH]c2ccccc2c1C(c1ccccn1)c1c(C)[nH]c2ccccc12	inactive
Cc1nn(CC(=O)Nc2cccc(S(N)(=O)=O)c2)c(C)c1[N+](=O)[O-]	inactive
O=C(CCCN1C(=O)/C(=C\c2ccco2)SC1=S)Nc1ccc(O)cc1C(=O)O	12.6 µM (active)
Cc1cc(C)n2cc(CSc3nnnn3-c3ccccc3C)nc2n1	inactive
CCOC(=O)c1c(C)c(C(=O)O)n(C)c1C	inactive
CN1CCN(Cc2c(O)ccc3c(=O)c(Oc4ccccc4Cl)c(C(F)(F)F)oc23)CC1	inactive
Cc1cccn2c(=O)c3cc(C(=O)NCCN4CCOCC4)c(=N)n(CCN4CCOCC4)c3nc12	inactive

From PubChem BioAssay AID493169 (National Center for Advancing Translational Sciences (NCATS), 2011)
